Only a selection was taken, and hits are over-represented in it overall.
Pf Dd2 growth – inhibitors of Plasmodium falciparum Dd2 growth; P. falciparum Dd2 growth, SYBR Green, 72 h; hit rate 4.3% among 120,000; Potency, µM (top dose mostly 28.9 µM), actives largely listed as inhibitors; AID 1347417; active = well fitted inhibition curve with a large enough effect; also: nearly all actives have a fitted effect of over 65% in size
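Readout: SYBR Green fluorescence, 485 nm excitation, 535 nm emission, after ~16 h lysis at 37C. Before that, Dd2-infected red cells (2.5% hematocrit) grew 72 h with compound, 29 uM top final concentration.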
Large screens that a line does not name were inactive.

COc1ccccc1C(=O)NC[C@@H]1C=C(C)[C@H](CC(=O)N2CCCC2)C[C@H]1C(C)C	Pf Dd2 growth 12.6µM
COc1ccc(-c2cn3c(n2)sc2cc(C(=O)NCc4cccc(F)c4)ccc23)cc1	none
COc1ccc(OCc2ccc(-c3nc(C#N)c(N4CCCCC4)o3)o2)cc1	none
O=C1C(c2ccccc2)CC2(CCN(c3cnccn3)CC2)CN1C1CC1 (configuration not stated)	none
COc1cccc(NC(=O)c2sc3nc(C)c(C(=O)Nc4ccc(C)cc4C)c(-c4ccccc4Cl)c3c2N)c1	Pf Dd2 growth 1µM
COc1ccc(C2=C(C(C)=O)Sc3nnc(-c4ccc(Cl)cc4)n3N2C(C)=O)cc1OC	Pf Dd2 growth 1.4µM
CCOC(=O)C1CCN(S(=O)(=O)c2cc3c4c(c2)CC(=O)N4CCC3)CC1	Pf Dd2 growth 10µM
COc1ccccc1C(=O)NC1CCN(c2ccccc2)C1=O (configuration not stated)	none
CCOc1ccccc1CNCCSc1nnnn1C	none
Cc1cc(C)n(CCC(=O)NC2CCCN(c3cc(-c4ccc(Cl)cc4)[nH]n3)C2)n1 (configuration not stated)	none
C#CCNC(=O)CC[C@H]1CNC(=O)[C@@H]2[C@@H](CCN2Cc2ccc(C(F)(F)F)cc2)N1C	none
CCOc1nccnc1NC1CCN(C(=O)NC)CC1	none
Cc1ccc(CSc2nc3cc(C(=O)NC4CCCC4)ccc3c(=O)n2Cc2ccccc2)cc1	none
Cn1nc(C2CCCN(C(=O)Cc3cccc(F)c3)C2)n(-c2ccccc2)c1=O (configuration not stated)	none
COc1ccc(CN[C@H]2[C@H](O)[C@@H](N(C)CCc3ccccn3)[C@@H]3OC[C@H]2O3)cc1	none
COCCN1CCC(N2CCN(S(=O)(=O)c3ccc(F)c(Cl)c3)CC2)C1=O (configuration not stated)	none
COCCN1C(=O)c2ccccc2C(C(=O)NCC(C)C)C12CCCC2 (configuration not stated)	none
N#Cc1ccc(C(=O)N[C@H]2CCOC[C@H]2C2CCOCC2)cn1	none
COc1ccc(NC(=O)c2c(OC)cc(=O)n3c2CCCC3)c(C)c1	none
O=C1C[C@H]2CC[C@@H](CN1)N2C(=O)c1sc2cccc(F)c2c1Cl	none
Cc1ccccc1C(=O)N1CCC2(CC1)Cc1ccccc1NC2=O	none
Cc1noc(-c2ccn3c(CNC(=O)c4ccccc4Cl)nnc3c2)n1	Pf Dd2 growth 0.28µM
Cc1ccc(Cl)cc1N1CCN(c2nc3ccc(C(=O)c4ccccc4)cc3n3cnnc23)CC1	none
COc1cccc(C(=O)N2CCCC(c3nn[nH]n3)C2)c1 (configuration not stated)	none
Cc1ccc(C(=O)Nc2nc3n(n2)C(c2ccccc2)C=C(c2ccccc2)N3)cc1 (configuration not stated)	Pf Dd2 growth 11µM
Cc1ccc(NC(=O)N2CCc3c([nH]c4ccccc34)C2c2ccccc2F)c(Cl)c1 (configuration not stated)	Pf Dd2 growth 10µM
Cc1noc(-c2ccn3c(CNC(=O)c4cccc5[nH]ccc45)nnc3c2)n1	none
Cc1ccc(NC(=O)Cn2cc(C(=O)c3ccccc3)c3ccccc32)c(C)c1	none
Cc1ccc(-c2cc3c(=O)n(CCNC(=O)c4ccco4)ccn3n2)c(C)c1	none
CCOC(=O)Cc1csc(NC(=O)Cn2nc3c(cc2=O)CCCC3)n1	none
COC[C@@H]1CN(Cc2cc(C)nn2C)C[C@H]1c1nc(C)no1	none
COc1cccc(CC(=O)NCC(=O)N2CCCCCCNC(=O)CC2c2ccccc2)c1 (configuration not stated)	none
CC(C)CCNC(=O)C1CCN(C(=O)c2cc3sccc3n2Cc2ccc(Cl)cc2)CC1	Pf Dd2 growth 13µM
COCCCNC(=O)c1ccc2c(c1)N(Cc1ccccc1)C(=O)c1ccccc1S2	none
Cn1ccc2c(C(=O)NCCC(N)=O)nc(-c3cccc(C(F)(F)F)c3)cc21	none
O=C1CC(NS(=O)(=O)N2CCCC2)CN1Cc1ccc(F)cc1 (configuration not stated)	none
CCCCNC(=O)c1ccc2c(c1)N(C(=O)c1ccc(OC)cc1)CC2	none
Cc1nnc([C@H]2CCN(Cc3ccc(C#N)cc3)C2)o1	none
CCOC(=O)c1cn(C2CN(S(=O)(=O)c3ccc(F)cc3F)C2)nn1	none
CCC(C)NC(=O)c1sc2nc(C)c(C(=O)Nc3ccc(Cl)cc3)c(-c3ccc(Br)cc3)c2c1N (configuration not stated)	none
O=C(COc1ccccc1)N(Cc1cccnc1)c1nc2c(F)cc(F)cc2s1	none
COc1ccccc1Nc1ncc2c(n1)CN(C(=O)c1ccc(Oc3ccccc3)cc1)CCN2	Pf Dd2 growth 8.9µM
COc1ccc(OC)c(NC(=O)C2CCCN(S(=O)(=O)c3c(C)nn(C)c3C)C2)c1 (configuration not stated)	none
COc1cccc(C2C(C(=O)Nc3ccc(Cl)cc3)=C(C)Nc3nc4ccccc4n32)c1OC (configuration not stated)	none
Cn1ncc(N2CCC(CNC(=O)c3cn4cccnc4n3)C2)cc1=O (configuration not stated)	none
Cc1ccc(C)c(CN2C(=O)c3ccccc3S(=O)c3ccc(C(=O)NCCc4ccc(Cl)cc4)cc32)c1 (configuration not stated)	Pf Dd2 growth 5.01µM
O=C(O)CCC(=O)N1CCCC2(Cc3ccccc3N(C(=O)C3CCCC3)C2)C1 (configuration not stated)	none
CCOc1ccc(CNC(=O)c2oc3c(c2C)-c2nn(Cc4cccc(Cl)c4)cc2CC3)cc1	Pf Dd2 growth 11µM
Cc1ccncc1-c1c(C)nn2c1N(Cc1cccc(O)c1)CCC2	none
Cc1ccccc1CNC[C@H]1O[C@@H]2C[C@@H](CC(=O)N3CCC(F)(F)C3)O[C@@H]2[C@@H]1O	none
CC(C)CN1CC2(CCN(C(=O)c3ccc4occc4c3)CC2)CC1=O	none
O=C(NC1CCCC1)c1ccc2c(=O)n(Cc3ccccc3)c(SCc3cccc(F)c3)nc2c1	none
CCc1ccc(NC(=O)N2CCc3[nH]c4ccc(F)cc4c3C2)cc1	none
COC(=O)CNC(=O)c1nc(-c2ccccc2OC)c2cnccn12	none
O=C1NCCCCCN(C(=O)NC2CCCCC2)[C@@H]2C[C@@H](C(=O)N3CCc4ccccc4C3)C[C@H]12	Pf Dd2 growth 8.91µM
Cc1cc(C(F)(F)F)nn1CC(=O)N1C[C@@H](Oc2cccnc2)C[C@H]1C(=O)NC1CC1	none
Cc1cc2c(cc1C)NC(CC(=O)Nc1cccc(C)c1C)C(=O)N2 (configuration not stated)	Pf Dd2 growth 3.2µM
CCOC(=O)c1nc(Nc2ccc(OC)cc2)c2ccccc2n1	none
Cc1ccc(CN2C[C@@H]3C(=O)N(Cc4ccc5c(c4)OCO5)C(=O)[C@@H]3C2)c(C)c1	none
C=CCN(Cc1cccc(OCC)c1)C(=O)c1ccc(=O)[nH]c1	none
CN(Cc1ccccc1)C(=O)c1cccc2c1CCN2C(=O)Nc1ccccc1	Pf Dd2 growth 6.3µM
Cc1nn2c(c1-c1ccccc1C(C)C)N(Cc1ccc3c(c1)CCO3)CCC2	Pf Dd2 growth 7.1µM
Cn1cnc(C(=O)N2CCC(N3CC4CC(C3)[C@H]3CCCC(=O)N3C4)CC2)c1 (some centres not stated)	none
NC(=O)[C@@H](Cc1ccccc1)NC(=O)C1=C[C@@H](NC(=O)CS(=O)(=O)c2ccccc2)[C@@H](O)[C@H](O)C1	none
COc1ccc(NC(=O)c2c(NC(=O)COc3ccccc3)sc3c2CCCCC3)cc1	none
Cc1ccc(C2NC(=O)N(CC(=O)Nc3ccc(C(F)(F)F)cc3)C3=C2C(=O)OC3)cc1 (configuration not stated)	none
CN1CC(=O)N(c2ccc(Cl)cc2)Cc2c(NCc3ccc(F)cc3)ncnc21	Pf Dd2 growth 7.94µM
Cc1cc2cc(-c3c(C)noc3C)nc(-c3ccnn3C)c2o1	none
